# PubChem BioAssay (NCI)
# About 79,000 compounds went through this panel and 15% of them were active in at least one assay; those are over-represented in the sample as a whole. Values without a mark were called inactive. Active and inactive are the calls of the source. Cut-off read from the data, not from the text of the source: active = growth inhibition above about 70%; inactive = the rest.
# How the values were obtained:
# [1] = NCI Yeast Anticancer Drug Screen. Data for the rad50 strain (AID 155);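 note: 0% = growth of vehicle-only cultures of the same strain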; settings: S. cerevisiae rad50 strain growth inhibition, hits give high values
# Outline: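 Readout: growth inhibition relative to vehicle-treated cultures. Compound exposure was carried out in a genetically defined yeast strain deficient in DNA damage repair.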
# [2] = NCI Yeast Anticancer Drug Screen. Data for the mec2-1 strain (AID 157); settings: S. cerevisiae mec2-1 strain, hits give high values
# Outline: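 Each compound was tested on mec2-1 yeast, a strain altered in DNA damage repair or cell cycle control. Growth inhibition is reported relative to vehicle.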
# [3] = NCI Yeast Anticancer Drug Screen. Data for the sgs1 mgt1 strain (AID 161);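 note: 0% = growth of cultures given vehicle only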; settings: S. cerevisiae sgs1 mgt1 strain, hits give high values
# Outline: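 Mutant yeast exposed to compound; growth scored against vehicle-only wells.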
# [4] = NCI Yeast Anticancer Drug Screen. Data for the cln2 rad14 strain (AID 165);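 note: 0% = growth equal to vehicle treated cultures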; settings: S. cerevisiae cln2 rad14 strain, hits give high values
# Outline: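 Test compounds were added to cln2 rad14 yeast cultures; inhibition of growth was then determined by comparison with vehicle treatment.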
# [5] = NCI Yeast Anticancer Drug Screen. Data for the bub3 strain (AID 167); settings: S. cerevisiae bub3 mutant strain, hits give high values
# Outline: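 Readout: yeast growth inhibition, expressed relative to vehicle-only wells. The test organism is a mutant strain from a panel with lesions in DNA repair or checkpoint genes.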
# [6] = NCI Yeast Anticancer Drug Screen. Data for the mlh1 rad18 strain (AID 175); settings: S. cerevisiae mlh1 rad18 strain growth inhibition, hits give high values
# Outline: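 Inhibition values reflect reduced growth of mutant yeast versus vehicle-treated controls following compound exposure; the mutations affect DNA damage repair.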
# [7] = at 5.0 µM (retest, dose inferred, filed as 0.5)
# [8] = at 50.0 µM (retest, dose inferred, filed as 5.0)
Compound,"growth inhibition [1, 7]","growth inhibition [1, 8]",growth inhibition ([1]; at 50.0 µM),"growth inhibition [2, 7]","growth inhibition [2, 8]",growth inhibition ([2]; at 50.0 µM),"growth inhibition [3, 7]","growth inhibition [3, 8]",growth inhibition ([3]; at 50.0 µM),"growth inhibition [4, 7]","growth inhibition [4, 8]",growth inhibition ([4]; at 50.0 µM),"growth inhibition [5, 7]","growth inhibition [5, 8]",growth inhibition ([5]; at 50.0 µM),"growth inhibition [6, 7]","growth inhibition [6, 8]",growth inhibition ([6]; at 50.0 µM)
CC(C)Cc1cc(O)cc2ccccc12,4%,98% (active),98.9% (active),5%,99% (active),99.2% (active),3%,98% (active),98.5% (active),2%,97% (active),98.4% (active),5%,99% (active),98.5% (active),0%,98% (active),98.8% (active)
O=C1C=CC(=O)C(c2ccccc2)=C1,12%,99% (active),99.5% (active),24%,99% (active),99.5% (active),18%,99% (active),99.5% (active),16%,99% (active),98.8% (active),3%,99% (active),99.5% (active),18%,99% (active),99.2% (active)
CCCCCCCCCCCCNC(=O)C[n+]1cccc(C(N)=O)c1,3%,88% (active),79% (active),-3%,90% (active),19.8%,-2%,97% (active),-2.6%,-6%,67%,36.4%,-9%,76% (active),50.8%,-1%,85% (active),51.4%
Nc1ccccc1Sc1ccc(F)cc1[N+](=O)[O-],-6%,85% (active),71% (active),-19%,26%,89.8% (active),2%,76% (active),89.1% (active),-6%,59%,72.3% (active),-3%,85% (active),88.8% (active),-4%,93% (active),88.5% (active)
Nc1ccc2nnnn2c1,0%,72% (active),24.5%,-2%,19%,38%,9%,76% (active),46.8%,3%,27%,31.2%,10%,78% (active),5.8%,14%,91% (active),70.5% (active)
CC=CCOc1cc(NC(=S)OC(C)C)ccc1Cl (mixture of isomers),28%,94% (active),79.2% (active),18%,97% (active),89.2% (active),31%,92% (active),88.4% (active),22%,96% (active),90% (active),27%,97% (active),89.7% (active),25%,96% (active),85.8% (active)
O=C(O)c1cccc(N=Nc2c(S(=O)(=O)O)ccc3c2C(=O)c2ccccc2C3=O)c1O,17%,38%,30.4%,8%,17%,36.8%,8%,38%,-2.5%,-21%,17%,71.1% (active),-11%,25%,-15.2%,29%,28%,85.6% (active)
O=C1N(Cc2ccccc2)CC1(c1ccccc1)C1CCCCC1O (stereo not given),-1%,96% (active),-18.1%,-5%,49%,7.8%,-3%,82% (active),35.5%,-8%,84% (active),6.9%,-2%,93% (active),65.6%,-2%,93% (active),4.1%
CCOC(=O)c1nnc2cc(-c3ccccc3)nn2c1-c1ccccc1,65%,85% (active),51.1%,35%,66%,21.8%,48%,80% (active),75.2% (active),25%,38%,41.4%,45%,70% (active),65.9%,61%,90% (active),38.6%
CC[N+](C)(CC)CCCOC(=O)c1ccccc1Oc1ccc(C)cc1,1%,0%,75.5% (active),-17%,-8%,13.8%,-9%,-7%,21.9%,-4%,-6%,-0.85%,2%,42%,12.8%,15%,3%,14.9%
CCCCCCCCCCN1Cc2ccccc2C1,77% (active),99% (active),99% (active),68%,99% (active),97.9% (active),87% (active),99% (active),99% (active),68%,99% (active),97.5% (active),85% (active),99% (active),98% (active),68%,99% (active),99.3% (active)
CCCNC(=O)C(=O)NNc1ccccc1,7%,64%,66.8%,6%,62%,59.1%,10%,55%,57%,11%,79% (active),73.5% (active),-2%,95% (active),70.7% (active),14%,95% (active),90.1% (active)
CSC(=Nc1ccccc1)/N=C(\SCc1ccccc1)N(C)C,45%,98% (active),99.3% (active),26%,45%,99.7% (active),27%,99% (active),99.2% (active),13%,99% (active),98.8% (active),-30%,99% (active),99.5% (active),44%,99% (active),99.3% (active)
CCCCC(CC)CCC(C)OC(=O)C(O)c1ccccc1 (stereo not given),-1%,86% (active),61.8%,-6%,87% (active),86.7% (active),-4%,85% (active),83% (active),1%,82% (active),32.5%,1%,88% (active),75.5% (active),-4%,90% (active),87.8% (active)
O=C(Nc1ccccc1O)/C(Cl)=C/Cl,-153%,95% (active),98.2% (active),-47%,97% (active),97.8% (active),-57%,96% (active),78.8% (active),-67%,95% (active),93.5% (active),-63%,96% (active),94.8% (active),-134%,96% (active),99.3% (active)
O=C(c1ccccc1)c1ccc(O)cc1O,-5%,49%,85% (active),-10%,24%,84.5% (active),-5%,15%,88.5% (active),-4%,2%,26.4%,-26%,-17%,58.9%,-9%,12%,72.1% (active)
CCC[CH2][Sn]([CH2]CCC)([O]C(=O)C1CCC(=O)N1)[O]C(=O)C1CCC(=O)N1 (stereo not given),93% (active),93% (active),90.3% (active),94% (active),94% (active),90.7% (active),91% (active),91% (active),90% (active),96% (active),96% (active),91% (active),94% (active),94% (active),90.9% (active),95% (active),95% (active),88.7% (active)
Cc1ccc(NC(=O)CC2SC(=Nc3ccc(Cl)cc3)NC2=O)cc1C (stereo not given),79% (active),-11%,99.2% (active),57%,5%,99.5% (active),65%,0%,99.3% (active),41%,18%,98.3% (active),89% (active),11%,99.1% (active),31%,12%,99.2% (active)
Nc1cc2c(nc3c4ccccc4c(N)cc3[n+]2-c2cccc3ccccc23)c2ccccc12 (tested in a mixture with another compound),95% (active),92% (active),89.4% (active),62%,92% (active),90.2% (active),59%,94% (active),89.2% (active),31%,89% (active),84.5% (active),61%,91% (active),84.8% (active),79% (active),91% (active),89.8% (active)
NNC(=O)C(=O)N/N=C(/CCC(=O)NCCc1ccccc1)CC(=O)c1ccccc1,1%,3%,28.5%,1%,2%,3.05%,-2%,4%,9.1%,-3%,1%,6.15%,0%,0%,-3.3%,-2%,-3%,22.6%
